From ChEMBL document CHEMBL3988442, “University of Dundee, Small-Polar-MMV Screening Library” (2021)
Out of some 38,000 compounds screened, about 1,200 (3.2%) showed an effect of 50% or more. The median lay at about -58%. Only a selection was taken, and strong results are over-represented in it overall.

tested on: Plasmodium falciparum; assay: Calibr Malaria Delayed Death Assay SOP; type: functional, organism-based; set-up: scale not given: in the data most compounds retested in dose-response had high values; conditions: concentration 4.99e-06 (unit not given; other assays of the set use mol/L)

SMILES | Percent Effect [%]
Cc1ccc(C(CNCc2nccn2C)N2CCOCC2)s1 (stereo unspecified) | -32.15
O=C(c1ccc2c(c1)COC2)N1CCCN(Cc2cscn2)CC1 | -90.53
Cn1ccnc1CCNC(=O)C1CCCN(Cc2cccc(F)c2)C1 (stereo unspecified) | 58.15
CSCC(=O)N(Cc1ccccn1)Cc1ccccc1C | -232.7
CC(C)Oc1ncnc2c1CCN(Cc1ccc(F)cc1)CC2.O=C(O)C(F)(F)F | 69.87
Cc1nc(C)n(CC2CCCN2Cc2ccn(-c3ccccc3)n2)n1 (stereo unspecified) | -118.1
COc1c(C)cnc(CN2CCOC(Cn3cc(C)cn3)C2)c1C (stereo unspecified) | -74.84
CCN1CCC2(CC1)CC(COC)N(Cc1csc(C)n1)C2.O=C(O)C(F)(F)F.O=C(O)C(F)(F)F (stereo unspecified) | -25.47
CCN1CCC2(C=C(C(=O)N(C)C)c3ccccc32)CC1.O=C(O)C(F)(F)F | -5.162
O=C(C(c1ccccc1)S(=O)(=O)c1ccccc1)N1CCCCC1 (stereo unspecified) | -134.4
CC(=O)Nc1ccc(CNc2cccc(CS(C)(=O)=O)c2)cc1 | -47.89
CCOCc1nc2c(c(N(C)Cc3snnc3C)n1)CCNCC2 | -53.15
O=c1[nH]cnc2[nH]c(N3CCCCC3)nc12 | -26.61
CC1CN(C(=O)NCCNc2cnccn2)CCO1 (stereo unspecified) | -97.79
O=C1NC(c2ccccc2)=N[C@@]12CC[C@@H]1CN(Cc3ccco3)C[C@@H]12 | 17.95
O=C(C1CCOC1)N1C[C@H]2CN(Cc3ccncc3)C(=O)[C@H]2C1.O=C(O)C(F)(F)F (stereo partly specified) | -110.3
O=C(Cc1ccccn1)N1CCc2ncnc(NC3CCC3)c2CC1.O=C(O)C(F)(F)F | -99.33
COc1ccc(CN2C[C@@H]3COC[C@@H](N4CCN(C)CC4)[C@@H]3C2)cc1.O=C(O)C(F)(F)F.O=C(O)C(F)(F)F.O=C(O)C(F)(F)F | 72.48
CN1CCN([C@@H]2CCN(Cc3cccc(-n4cccn4)c3)C[C@H]2O)CC1 | -47.29
CC(C(=O)Nc1ccc(N2CCCCC2)nc1)n1ccnc1 (stereo unspecified) | -81.15
O=S(=O)(Nc1ccc2c(c1)OCCO2)N1CCCCC1 | -170
COC(=O)c1ccc2c(-c3ccnc(N[C@@H](C)CO)n3)c[nH]c2c1 | -32.75
COc1ccc(CN(CCC#N)CCN2CCOCC2)cc1OC | -48.91
O=C(CCc1ccco1)NS(=O)(=O)N1CCOc2ccccc21 | -129.3

SMILES | Percent Effect [%]
O=C1CCCN1Cc1nnc2n1CCCN(C(=O)c1ccc[nH]1)C2 | -52.27
COc1c(C(N)=O)cn(C)c1-c1nc2cc(NC(C)=O)ccc2n1C | -29.86
O=C(NCc1cccnc1N1CCCC(O)C1)c1ccsc1 (stereo unspecified) | -31.1
CCCN1C(=O)CC(N2CCN(c3ccc(F)cc3)CC2)C1=O (stereo unspecified) | -22.99
CCCn1ncc(-c2ccnc(NC3CCSC3)n2)c1C (stereo unspecified) | -9.069
CC(NC(=O)NCc1cscn1)c1ccc(N2CCOCC2)cc1 (stereo unspecified) | -60.07
Clc1ccccc1C1(c2ccnc(C3CC3)n2)CCNCC1 | 72.39
Cc1cccc(N2CCN(C(=O)C3CC4(CCNCC4)CN3)CC2)n1 (stereo unspecified) | -69.89
c1ccc2oc(CN3CCCCC3Cn3cncn3)nc2c1 (stereo unspecified) | -88.89
Cc1[nH]c(=O)[nH]c(=O)c1CN1CCCC(CCc2ccc(F)cc2F)C1 (stereo unspecified) | 49.97
O=C(c1cc(-c2ccn(CC3CC3)n2)n2ccccc12)N1CCOCC1 | 67.86
Cc1nc(NC(=O)C(C)n2ncc(Br)c2C)sc1C (stereo unspecified) | -53.19
CN1CCCN(c2nccc(-c3c[nH]c4ccc(Br)cc34)n2)CC1 | 40.41
CC(C)c1nc2c(n1C)CCN(CC(=O)Nc1ccc(Cl)cn1)C2 | -37.81
CC[C@@H]1N(Cc2nccs2)CCC[C@]12CCC(=O)N2CCOC.O=C(O)C(F)(F)F | -51.09
CC1(C)CC(=O)c2cnc3nc(N4CCCCC4)nc(O)c3c2C1 | -100.7
COc1ncccc1CNCc1c(C(C)C)nn(C)c1Cl | 51.46
Cc1ccc(N2CC[C@H]3CO[C@H](CN(C)Cc4ccco4)[C@H]3C2)nn1.O=C(O)C(F)(F)F.O=C(O)C(F)(F)F | -41.04
CC(=O)Nc1nc(C2CCN(C(=O)c3cncs3)CC2)cs1 | 38.41
CCOc1ncccc1C(=O)N1CCCC1Cn1cc(C)cn1 (stereo unspecified) | -83.81
O=C(Nc1c(N2CCCC2)cccc1N1CCCC1)c1ccccn1 | -13.71
CO[C@H]1CCN(c2ncc(F)cn2)[C@@H]2CN(Cc3ccco3)C[C@H]12.O=C(O)C(F)(F)F.O=C(O)C(F)(F)F | 62.54
CC[C@H]1CN2CC[C@H]1C[C@@H]2CNC(=O)Nc1ccccc1 | -66.09
CC(C)(C(=O)NCC(N)=O)c1ccccc1F | -66.81

SMILES | Percent Effect [%]
CCc1cccc(N2CCC(NC(=O)c3ccoc3C)CC2)c1 | -20.41
Cc1cccc2nc(CN3CCCC(C)C3)cc(=O)n12 (stereo unspecified) | -16.65
NC(=O)CCNC(=O)NCC1(c2ccccc2Cl)CCC1 | -18.8
O=C(O)C(F)(F)F.O=C(c1c[nH]cn1)N1CCC(F)(F)C2(CCN(c3cccc(F)c3)C2)C1 (stereo unspecified) | 85.76
CC1CCN(CC2(O)CCCN(Cc3cccc(F)c3F)C2=O)CC1 (stereo unspecified) | -78.62
COc1cc(OC)c(CNC(=O)NCc2ccc(C#N)cc2)c(OC)c1 | -15.69
COc1cccc([C@@H]2CCN(Cc3[nH]nc(C)c3Cl)C[C@H]2O)c1 | -13.94
Cn1cc(C2CC(=O)NC23CCN(C(=O)NC2CC2)CC3)cn1 (stereo unspecified) | -54.83
Cc1noc(C)c1CN1CCCCC1CCc1ccc(O)cc1 (stereo unspecified) | 50.08
CCS(=O)(=O)N1CC(c2nc(-c3ccsc3)no2)C1 | -143.6
COc1cccc(CN2CC3(CCNCC3)CCC2=O)c1OC | 6.381
Cc1noc(Cl)c1CCC(=O)N1CCN(c2ccccc2)CC1 | 51.57
CC(=O)Nc1nc(C(=O)NCc2ccc(OC(C)C)nc2)cs1 | -75.22
COc1ccc(CNC(C)c2ccc(Cl)cc2)c(OC)c1OC (stereo unspecified) | 80.38
Cc1nc2c(c(N3CCC(CCn4cccn4)CC3)n1)CCNCC2 | 39.53
Cc1csc(CNC(=O)NCC2(c3ccc4c(c3)OCO4)CC2)n1 | -58.48
Cn1cc(C(=O)CC2CCCN2C(=O)c2c[nH]c3ccccc23)cn1 (stereo unspecified) | 4.786
CCOC(=O)N1CCC2(CCCN(C3CCOCC3)C2=O)C1 (stereo unspecified) | -44.33
CC(C)OCc1noc(C2CCOC2)n1 (stereo unspecified) | -54.08
O=C(CNC(=O)N1CCN(c2cccc(Cl)c2)CC1)Nc1ccccn1 | -109.2
N#Cc1cc(C#N)c(SCC(=O)NCc2ccc(F)cc2)nc1N | -76.83
O=C(O)C(F)(F)F.O=C(O)C(F)(F)F.c1ccc(CN2CCC3(CC2)CN(c2ccccn2)CCO3)nc1 | -71.36
Cc1cccn2cc(CNCc3cccc4c3OCCCO4)nc12 | 52.57
CN1CCN(Cc2ccc(F)cc2)Cc2cccnc21 | -11.04

SMILES | Percent Effect [%]
COc1cc(CNC(C)c2ccc(F)c(F)c2)cc2c1OCCO2.O=C(O)C(=O)O (stereo unspecified) | -10.9
Cc1nc(CN2CCC23CCN(Cc2ccoc2)CC3)cs1 | 35.85
O=C(c1ccon1)N1CCN(c2ccncc2Cl)CC1 | -22.81
CN(Cc1ccc(N2CCOCC2)cc1)Cc1noc(C(C)(C)C)n1 | -81.05
O=C(Cn1cc(C2CC2)nn1)N(Cc1cccs1)CC1CCCO1 (stereo unspecified) | -9.508
CN1CCC2(C=C(C(=O)N(C)C)c3ccccc32)CC1 | 59.58
Fc1ccc(CN2CCC3(CC2)CCN(Cc2nccs2)CC3)cc1.O=C(O)C(F)(F)F.O=C(O)C(F)(F)F | 86.13
O=c1c(CN2CCCCCC2)coc(O)c1CN1CCOCC1 | -41.33
O=C(c1ccco1)N1C[C@H]2CN(Cc3cccc(F)c3)C(=O)[C@H]2C1 | -97.73
COc1c(CNC2CCc3cc(F)ccc32)c(C)nn1C.Cl (stereo unspecified) | 26.33
CCc1nc(CC2CN(c3ncnc4sc(C)c(C)c34)CCO2)no1 (stereo unspecified) | -116.3
Fc1ccc(Sc2ccccc2CNC2=NCCN2)cc1.I | 79.96
CCCn1ccnc1CN1CCC(O)(CN2CCCCC2)C1 (stereo unspecified) | 17.5
COCCN1CC[C@@H]2CN(Cc3cccnc3OC)C[C@@H]2C1.O=C(O)C(F)(F)F.O=C(O)C(F)(F)F | -74.35
O=C(CCO)N1CC[C@@H]2CN(C(=O)c3ccco3)CCO[C@@H]2C1 | -32.06
CN(C)CCN1CCN(Cc2nccs2)Cc2cccnc21.O=C(O)C(F)(F)F.O=C(O)C(F)(F)F.O=C(O)C(F)(F)F | 5.575
COCCNC(=O)N1CCSC2(CCCCC2)C1 | -161
O=C(Nc1nccs1)C1CCCN1Cc1ccccn1 (stereo unspecified) | 93.51
COCC1(Nc2nc(C)nc3c2cnn3C)CCCC1 | -148.5
Cc1oncc1C(=O)NCC1(O)CCc2ccccc2C1 (stereo unspecified) | -85.49
Cc1cccc(-n2cc(CN3CCN(C)[C@@H]4CS(=O)(=O)C[C@@H]43)cn2)c1 | -99.09
O=C(O)C(F)(F)F.O=C(O)C(F)(F)F.c1cncc(OC[C@@H]2CCC[C@@]23CN(Cc2nccs2)CCO3)c1 | -94.41
Cn1c(CN2CCOCC2)cc(=O)c(O)c1CN1CCCC1 | -211.8
N#CCCN(Cc1ccccn1)C(=O)c1cccc(CN2CCCC2)c1 | -57.26
